Records with an inconclusive call do not appear. Where a call stands in place of a potency, no number is given. The source made the active and inactive calls. Unless noted, calls follow the shape of the dose curve; as a rule, active = well fitted curve in the direction sought with a large enough effect in the repeat runs; inconclusive = weak or mixed curves; inactive = no such curve, though single readings can be large; an effect the other way counts as inactive or inconclusive.

Consider 14 compounds from PubChem BioAssay (Tox21).

In assay [1] the target is Thyrotropin-releasing hormone receptor (Homo sapiens) (UniProt P34981). In words: qHTS assay to identify small molecule antagonists of the thyrotropin-releasing hormone receptor (TRHR) signaling pathway (AID 1346877; active = well fitted inhibition curve with a large enough effect in the repeat runs, not every such curve was filed as active; also: series mostly up to about 51 µM). The method in brief: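 Kinetic fluorescence (3 min, 1 s resolution) following stimulation with TRH at 1 nM final; HEK293 cells bearing human TRHR; 5 min compound preincubation at RT; concentration-response over 15 points, triplicates.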
In general terms: qHTS replaces the single test concentration by a dilution series.

For assay [2] the target is unchanged. In words: qHTS assay to identify small molecule agonists of the thyrotropin-releasing hormone receptor (TRHR) signaling pathway (AID 1346891; calls by dose curve; also: series mostly up to about 58 µM). In short, it runs like this: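 HEK293 cells expressing TRHR plated 18 h at 37 C/5% CO2, calcium dye-loaded 2 h at 37 C, then compound added (agonist mode); kinetic calcium fluorescence read 3 min at 1 s intervals; 15 concentrations in triplicate.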

A short description of assay [3]: Caspase-3/7 induction in CHO-K1 cells by small molecules, qHTS assay (AID 1346980). Also: nearly all actives have a fitted effect of over 15% in size. The method in brief:
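Wild-type CHO-K1 cells exposed to compounds for 17hr at 37 C, 5% CO2. Caspase-3/7 activity then measured by Caspase-Glo 3/7 luminescence after 30min at room temperature.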

Assay [4] concerns the target Estrogen receptor beta (Homo sapiens) (UniProt Q92731). The experiment in a line: qHTS assay to identify small molecule antagonists of the estrogen receptor beta (ER-beta) signaling pathway (AID 1259378; active = well fitted inhibition curve with a large enough effect in the signal ratio in the repeat runs, not every such curve was filed as active; the % refers to the signal ratio). The method in brief: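 ER-beta-UAS-bla HEK293T cells in 2% charcoal-stripped FBS medium treated with compound plus 1nM final 17-beta-estradiol for 16 hr at 37C. Beta-lactamase reporter read by FRET substrate fluorescence after 2 hours at room temperature.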

Assay [5] can be described thus: qHTS assay to identify small molecule HDAC inhibitors (AID 1259364).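 Also: wild-type HCT-116 cells with endogenous class I/II HDAC activity; top concentration of the series differs between compounds; nearly all actives have a fitted effect of over 45% in size.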 The method in brief:
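Quantitative high-throughput format: overnight-seeded HCT-116 cells got compounds for 2 hr at 37C; HDAC-Glo I/II reagent added, 30 min RT, luminescence measured.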

Assay [6] can be described thus: qHTS assay to identify small molecule agonists of the hypoxia (HIF-1) signaling pathway (AID 1224846; active = well fitted activation curve with a large enough effect in the signal ratio in the repeat runs, not every such curve was filed as active; the % refers to the signal ratio). The method in brief: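 Agonist mode reporter screen. ME-180 cells stably expressing bla under HRE control received test compounds in DMSO for 17 hrs (37C, 5% CO2), and beta-lactamase activity was then detected with the CCF4-AM FRET substrate.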
Assay [7] concerns the target Thyrotropin receptor (Homo sapiens) (UniProt P16473). In words: qHTS assay to identify small molecule antagonists of the thyroid stimulating hormone receptor (TSHR) signaling pathway (AID 1259385; calls by dose curve; also: nearly all actives have a fitted effect of over 20% in size). The method in brief: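 TSHR-HEK293 cells (800/well) plated 18 h, then compounds with Ro20-1724 and TSH at 1.5 ng/mL final, 30 min at room temperature. cAMP quantified by HTRF (cAMP-d2/anti-cAMP-cryptate, 1 h); 15 concentrations in triplicate.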

Assay [8] concerns the target Estrogen receptor (Homo sapiens) (UniProt P03372). In words: qHTS assay to identify small molecule antagonists of the estrogen receptor alpha (ER-alpha) signaling pathway using the BG1 cell line in the presence of 0.1 nM 17-beta-estradiol (AID 1259244). Also: nearly all actives have a fitted effect of over 50% in size. The method in brief: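 Reporter is a stably transfected luciferase under four estrogen responsive elements in VM7Luc4E2 cells expressing native full-length ER-alpha; inhibition of 0.1 nM (final) 17beta-estradiol-driven signal over 22 h is read by luminescence.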

The target of assay [9] is Nuclear receptor subfamily 1 group I member 2 (Homo sapiens) (UniProt O75469). In words: Human pregnane X receptor (PXR) small molecule agonists, qHTS assay (AID 1346982). Also: nearly all actives have a fitted effect of over 35% in size. The method in brief: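 Reporter HepG2 cells expressing PXR-Luc are cultured in charcoal-stripped FBS (5%), treated with compounds for 24 hr at 37 C, and assayed by ONE-Glo luminescence after 30 min at room temperature.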

The target in assay [10] is Nuclear receptor subfamily 1 group I member 3 (Homo sapiens) (UniProt Q14994). In words: qHTS assay to identify small molecule agonists of the constitutive androstane receptor (CAR) signaling pathway (AID 1224839). Also: series mostly up to about 92 µM; nearly all actives have a fitted effect of over 15% in size. In short, it runs like this: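 HepG2 cells stably co-transfected with hCAR and a CYP2B6-2.2kb luciferase reporter; compounds at 15 concentrations with 0.75 uM PK11195 present. After 24 hr at 37 C, luciferase read by ONE-Glo luminescence.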

Assay [11] concerns the target Estrogen receptor beta (Homo sapiens) (UniProt Q92731). The experiment in a line: qHTS assay to identify small molecule agonists of the estrogen receptor beta (ER-beta) signaling pathway (AID 1259377; active = well fitted activation curve with a large enough effect in the signal ratio in the repeat runs, not every such curve was filed as active; the % refers to the signal ratio). In short, it runs like this: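 ER-beta-UAS-bla HEK293T cells in medium with 2% charcoal-stripped FBS were exposed to compounds for 16 h at 37C. Beta-lactamase reporter activity was read as fluorescence after 2 h with LiveBLAzer B/G FRET substrate at room temperature.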

In assay [12] the target is Vitamin D3 receptor (Homo sapiens) (UniProt P11473). In words: qHTS assay to identify small molecule antagonists of the vitamin D receptor (VDR) signaling pathway (AID 743223; active = well fitted inhibition curve with a large enough effect in the signal ratio in the repeat runs, not every such curve was filed as active; the % refers to the signal ratio). The method in brief:
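VDR-bla cells were treated with compound plus 3 nM final 1alpha,25-dihydroxyvitamin D3 for 16 h at 37C. Beta-lactamase reporter read by B/G FRET substrate fluorescence after 2 h at room temperature. qHTS format.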

Assay [13] addresses Thyrotropin receptor (Homo sapiens) (UniProt P16473). In words: qHTS assay to identify small molecule agonists of the thyroid stimulating hormone receptor (TSHR) signaling pathway (AID 1224843; calls by dose curve; also: nearly all actives have a fitted effect of over 45% in size). In short, it runs like this:
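Agonist-mode screen: TSHR HEK293 cells received test chemicals for half an hour at room temperature, then HTRF cAMP detection reagents for one hour prior to fluorescence measurement. Each chemical ran as a 15-concentration series, triplicated.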

Assay [14] deals with Peroxisome proliferator-activated receptor delta (Homo sapiens) (UniProt Q03181). In words: qHTS assay to identify small molecule antagonists of the peroxisome proliferator-activated receptor delta (PPARd) signaling pathway (AID 743215; active = well fitted inhibition curve with a large enough effect in the signal ratio in the repeat runs, not every such curve was filed as active; the % refers to the signal ratio;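 also: cells stimulated with agonist L165041 at 300 nM final during compound exposure; series mostly up to about 62 µM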). In short, it runs like this: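 Plated HEK293H PPARd-bla cells rested 5 h at 37 C and 5% CO2. Compound, then agonist L165041 at 300 nM final, was added; 17 h at 37 C followed. Substrate loading, 2 h room temperature, fluorescence measured.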

Assay [15] can be described thus: qHTS assay to identify small molecule antagonists of the estrogen related receptor (ERR) signaling pathway from Tox21 library - cell viability counter screen (AID 1224834). Also: nearly all actives have a fitted effect of over 30% in size. The method in brief:
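Compounds in DMSO were pinned onto ERR cells that had been incubated for 6 h, and the plates were held at 37 C for 17.5 h. CellTiter-Fluor reagent was then added and fluorescence was measured after 30 min.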

A short description of assay [16]: qHTS assay to identify small molecule antagonists of the estrogen related receptor signaling pathway with the pleiotropic PPARgamma coactivator (PGC) from Tox21 10K library - cell viability counter screen (AID 1224840; active = well fitted cell-killing curve with a large enough effect in the repeat runs, not every such curve was filed as active; also: nearly all actives have a fitted effect of over 40% in size). The method in brief:
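Cell viability is measured by CellTiter-Fluor fluorescence in PGC/ERR cells that receive compounds after a 6-hour attachment period and are then incubated 17.5 hours at 37 C.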

Assay [17] in a line: qHTS assay to identify small molecule antagonists of the sonic hedgehog signaling (Shh) pathway (AID 1259369; calls by dose curve; also: nearly all actives have a fitted effect of over 45% in size). The method in brief: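 Stable Gli1-Luc reporter NIH/3T3 clone; quantitative HTS in stimulated mode with conditioned medium. Luminescence measured after 24hr compound treatment at 37 C.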

Chain of Estrogen receptor beta (Homo sapiens) (Q92731 whole entry, looked up): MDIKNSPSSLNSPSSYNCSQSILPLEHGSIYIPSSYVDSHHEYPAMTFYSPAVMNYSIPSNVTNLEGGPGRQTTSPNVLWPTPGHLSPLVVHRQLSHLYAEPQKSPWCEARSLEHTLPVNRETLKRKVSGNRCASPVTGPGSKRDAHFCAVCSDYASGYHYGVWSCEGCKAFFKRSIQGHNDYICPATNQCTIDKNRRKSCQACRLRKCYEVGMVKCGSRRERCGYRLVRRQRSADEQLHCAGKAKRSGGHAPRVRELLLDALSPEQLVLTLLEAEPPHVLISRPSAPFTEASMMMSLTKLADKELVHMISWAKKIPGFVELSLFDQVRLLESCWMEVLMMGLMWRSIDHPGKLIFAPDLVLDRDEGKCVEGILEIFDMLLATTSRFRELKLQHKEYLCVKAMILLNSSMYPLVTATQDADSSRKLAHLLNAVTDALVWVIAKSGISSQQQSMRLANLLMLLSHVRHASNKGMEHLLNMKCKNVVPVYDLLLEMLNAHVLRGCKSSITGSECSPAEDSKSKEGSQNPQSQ
Chain of Thyrotropin receptor (Homo sapiens) (P16473 whole entry, looked up): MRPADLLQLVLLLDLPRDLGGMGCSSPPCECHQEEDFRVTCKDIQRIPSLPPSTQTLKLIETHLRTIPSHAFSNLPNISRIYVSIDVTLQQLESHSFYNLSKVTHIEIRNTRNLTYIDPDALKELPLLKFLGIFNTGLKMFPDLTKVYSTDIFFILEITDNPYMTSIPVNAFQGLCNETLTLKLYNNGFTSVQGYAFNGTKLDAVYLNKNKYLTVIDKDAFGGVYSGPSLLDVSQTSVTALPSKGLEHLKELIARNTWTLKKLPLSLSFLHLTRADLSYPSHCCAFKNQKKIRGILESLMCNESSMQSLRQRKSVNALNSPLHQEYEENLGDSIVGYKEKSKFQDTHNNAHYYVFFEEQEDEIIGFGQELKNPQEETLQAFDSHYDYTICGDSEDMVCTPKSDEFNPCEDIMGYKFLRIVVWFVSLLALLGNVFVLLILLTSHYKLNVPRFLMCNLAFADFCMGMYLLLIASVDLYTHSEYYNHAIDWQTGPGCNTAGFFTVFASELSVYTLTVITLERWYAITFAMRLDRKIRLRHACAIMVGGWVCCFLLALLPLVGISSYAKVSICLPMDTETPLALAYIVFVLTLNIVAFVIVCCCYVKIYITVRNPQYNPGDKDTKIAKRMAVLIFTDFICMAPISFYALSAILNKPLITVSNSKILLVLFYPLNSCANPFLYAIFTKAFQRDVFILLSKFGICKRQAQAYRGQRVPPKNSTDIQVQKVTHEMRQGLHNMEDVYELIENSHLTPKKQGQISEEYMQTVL
Chain of Estrogen receptor (Homo sapiens) (P03372 whole entry, looked up): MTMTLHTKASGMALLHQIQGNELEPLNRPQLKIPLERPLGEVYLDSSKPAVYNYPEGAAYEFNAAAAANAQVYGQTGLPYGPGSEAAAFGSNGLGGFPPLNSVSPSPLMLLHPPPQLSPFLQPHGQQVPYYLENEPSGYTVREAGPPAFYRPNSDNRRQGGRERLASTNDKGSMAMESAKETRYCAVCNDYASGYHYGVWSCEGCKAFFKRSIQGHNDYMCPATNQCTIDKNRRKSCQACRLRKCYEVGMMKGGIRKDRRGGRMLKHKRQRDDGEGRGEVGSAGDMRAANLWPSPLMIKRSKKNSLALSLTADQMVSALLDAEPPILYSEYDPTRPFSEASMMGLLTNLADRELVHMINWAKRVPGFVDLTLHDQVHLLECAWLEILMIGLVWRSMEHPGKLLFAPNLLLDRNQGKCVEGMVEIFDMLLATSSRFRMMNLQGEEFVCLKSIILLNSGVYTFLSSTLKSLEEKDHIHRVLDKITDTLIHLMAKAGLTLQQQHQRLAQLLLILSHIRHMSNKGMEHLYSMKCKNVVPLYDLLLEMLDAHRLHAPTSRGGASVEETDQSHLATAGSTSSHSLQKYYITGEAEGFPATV
Chain of Thyrotropin-releasing hormone receptor (Homo sapiens) (P34981 whole entry, looked up): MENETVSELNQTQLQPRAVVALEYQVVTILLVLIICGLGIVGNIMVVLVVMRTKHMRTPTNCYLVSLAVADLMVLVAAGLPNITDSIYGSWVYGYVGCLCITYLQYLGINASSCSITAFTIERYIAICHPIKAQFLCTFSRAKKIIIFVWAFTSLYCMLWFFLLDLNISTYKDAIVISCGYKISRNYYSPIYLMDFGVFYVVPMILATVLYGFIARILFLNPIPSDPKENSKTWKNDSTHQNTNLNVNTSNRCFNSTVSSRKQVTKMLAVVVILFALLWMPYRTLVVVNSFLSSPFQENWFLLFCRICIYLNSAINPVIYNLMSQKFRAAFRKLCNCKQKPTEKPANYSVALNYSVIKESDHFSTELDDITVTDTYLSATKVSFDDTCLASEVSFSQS
Chain of Peroxisome proliferator-activated receptor delta (Homo sapiens) (Q03181 whole entry, looked up): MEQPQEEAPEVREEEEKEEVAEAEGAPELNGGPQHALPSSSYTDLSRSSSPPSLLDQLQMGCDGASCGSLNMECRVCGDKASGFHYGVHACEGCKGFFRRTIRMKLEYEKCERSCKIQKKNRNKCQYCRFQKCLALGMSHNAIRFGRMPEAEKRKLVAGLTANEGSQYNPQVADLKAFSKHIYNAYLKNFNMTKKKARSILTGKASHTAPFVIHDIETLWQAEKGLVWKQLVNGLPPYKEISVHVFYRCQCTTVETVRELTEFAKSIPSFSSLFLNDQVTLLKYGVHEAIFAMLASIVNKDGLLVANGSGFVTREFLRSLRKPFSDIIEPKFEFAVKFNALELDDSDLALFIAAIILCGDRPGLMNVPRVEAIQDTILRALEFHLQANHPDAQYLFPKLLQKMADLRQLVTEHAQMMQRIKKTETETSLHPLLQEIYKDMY
Chain of Nuclear receptor subfamily 1 group I member 3 (Homo sapiens) (Q14994 whole entry, looked up): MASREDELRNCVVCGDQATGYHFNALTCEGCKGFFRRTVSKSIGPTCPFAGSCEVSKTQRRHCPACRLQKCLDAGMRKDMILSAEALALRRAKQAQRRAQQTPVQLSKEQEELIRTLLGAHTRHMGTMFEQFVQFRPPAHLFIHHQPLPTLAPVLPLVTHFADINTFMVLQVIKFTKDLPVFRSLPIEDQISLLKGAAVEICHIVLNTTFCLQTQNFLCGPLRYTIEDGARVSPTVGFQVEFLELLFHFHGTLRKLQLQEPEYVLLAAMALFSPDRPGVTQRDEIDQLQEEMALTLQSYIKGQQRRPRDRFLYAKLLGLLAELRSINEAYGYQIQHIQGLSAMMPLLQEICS
Chain of Nuclear receptor subfamily 1 group I member 2 (Homo sapiens) (O75469 whole entry, looked up): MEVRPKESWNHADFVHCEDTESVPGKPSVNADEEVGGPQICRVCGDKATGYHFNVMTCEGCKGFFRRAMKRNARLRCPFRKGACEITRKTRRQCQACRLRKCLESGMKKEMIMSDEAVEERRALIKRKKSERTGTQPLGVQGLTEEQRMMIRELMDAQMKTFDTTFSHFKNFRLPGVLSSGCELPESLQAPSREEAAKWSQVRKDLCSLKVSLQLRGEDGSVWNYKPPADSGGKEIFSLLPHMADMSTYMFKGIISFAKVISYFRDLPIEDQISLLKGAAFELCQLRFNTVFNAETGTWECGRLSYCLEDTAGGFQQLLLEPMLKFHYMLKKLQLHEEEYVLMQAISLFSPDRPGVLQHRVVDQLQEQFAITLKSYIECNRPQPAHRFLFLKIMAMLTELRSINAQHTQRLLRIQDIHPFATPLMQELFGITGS
Chain of Vitamin D3 receptor (Homo sapiens) (P11473 whole entry, looked up): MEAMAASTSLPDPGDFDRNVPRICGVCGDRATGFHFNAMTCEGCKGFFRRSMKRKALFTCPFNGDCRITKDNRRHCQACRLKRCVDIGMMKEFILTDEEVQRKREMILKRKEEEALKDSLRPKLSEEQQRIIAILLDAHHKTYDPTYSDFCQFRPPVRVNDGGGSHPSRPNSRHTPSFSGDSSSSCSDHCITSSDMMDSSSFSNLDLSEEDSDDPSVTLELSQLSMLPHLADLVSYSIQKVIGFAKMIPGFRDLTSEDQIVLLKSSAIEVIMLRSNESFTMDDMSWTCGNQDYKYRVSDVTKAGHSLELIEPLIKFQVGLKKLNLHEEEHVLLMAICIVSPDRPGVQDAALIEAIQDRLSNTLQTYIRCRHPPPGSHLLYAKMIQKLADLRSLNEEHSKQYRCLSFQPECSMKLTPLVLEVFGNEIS

With `O=[N+]([O-])c1ccccc1Cl`, the call in assay [1], in [2] and in assay [3] was inactive.
With `C=CC(=O)OCCCCCCCC(C)C`, the Potency entry in [4] is “inactive”.
Turning to `Oc1c(Cl)cc(Cl)cc1Cl`, the compound was classed as inactive in assay [5].
For `N#CCCNCCC#N`, in assay [6], the compound was classed as inactive. Further, in assay [7], the Potency result was “inactive”.
Turning to `CCC1(c2cnc[nH]2)Cc2ccccc2C1`, in assay [8], the Potency result is “inactive”.
As to `c1ccccc1`, the Potency result in [8] and in assay [9] was “inactive” throughout.
Turning to `Clc1nc(Cl)c(Cl)c(Cl)c1Cl`, in assay [10], the Potency entry is “inactive”.
Turning to `Cc1ccc([N+](=O)[O-])cc1N`, the compound was called inactive in [11].
Take `CCc1cccc(C)c1N`: the result in assay [12] was inactive.
In the case of `Oc1ccc(Cl)cc1Cc1cc(Cl)ccc1O`, the Potency result in assay [13] was “inactive”.
Regarding `Cc1cccc([N+](=O)[O-])c1C`, the Potency entry in assay [14] was “inactive”. Besides, the compound was classed as inactive in assay [11].
`C[N+]1(C)[C@@H]2CC(OC(=O)[C@H](CO)c3ccccc3)C[C@H]1[C@@H]1O[C@@H]12` (stereo not given in full): the Potency entry in assay [15] and in assay [16] was “inactive” throughout.
With `Cc1ccc(O)cc1C`, in assay [17], the Potency entry is “inactive”.
For `Cc1ccc2ccccc2c1C`, in assay [5], the outcome was inactive.
